Common to all, as to test: yeast three-hybrid, YBZ-1, SC-Leu-His + 0.5 mM 3-AT, 4 days
Holding throughout (details): tags: N-Gal4 AD-HA kept; label: inside an RPR1-promoter hybrid RNA with tandem MS2 sites; ssRNA

One test deals with PUM1 PUF domain R2-SWG (Homo sapiens, UniProt Q14671 828-1176, N899S;Y900W;Q903G). Put shortly: (§1)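 The interaction score is the log change in how often each variant appears, from input to selection. Frequencies came from PCR-amplified, Illumina-sequenced repeat regions of Pumilio-1 PUF domain libraries grown in strain YBZ-1 (LexA–MS2 coat fusion, HIS3 reporter) alongside matching RNA elements. Input plates were SC-Leu and selection plates were SC-Leu-His + 0.5 mM 3-AT, each for four days, and the log2 calculation used a pseudocount of 1 where a variant was absent.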

The next test concerns the target PUM1 PUF domain R5-ISR (Homo sapiens, UniProt Q14671 828-1176, C1007I;R1008S;Q1011R). In short, it runs like this: as §1
Another test concerns the target T1, PUM1 PUF domain R6-FHS (Homo sapiens, UniProt Q14671 828-1176, N1043F;Y1044H;Q1047S).
T1 sequence: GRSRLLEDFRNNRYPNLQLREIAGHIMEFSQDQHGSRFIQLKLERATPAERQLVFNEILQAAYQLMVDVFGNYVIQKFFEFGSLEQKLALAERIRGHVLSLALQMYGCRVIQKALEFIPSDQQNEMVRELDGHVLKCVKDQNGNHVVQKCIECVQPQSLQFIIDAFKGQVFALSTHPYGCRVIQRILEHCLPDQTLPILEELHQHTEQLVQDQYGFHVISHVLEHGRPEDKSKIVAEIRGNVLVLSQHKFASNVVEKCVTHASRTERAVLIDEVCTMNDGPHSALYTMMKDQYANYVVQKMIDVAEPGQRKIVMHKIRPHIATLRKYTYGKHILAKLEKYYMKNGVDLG
Put shortly: as §1

A further test deals with PUM1 PUF domain R8-IHR (Homo sapiens, UniProt Q14671 828-1176, N1122I;Y1123H;Q1126R). In short, it runs like this: as §1
In the next test the target is PUM1 PUF domain R8-WWR (Homo sapiens, UniProt Q14671 828-1176, N1122W;Y1123W;Q1126R). In short, it runs like this: as §1
Another test has as its target PUM1 PUF domain R3-SPF (Homo sapiens, UniProt Q14671 828-1176, C935S;R936P;Q939F). In short, it runs like this: as §1
The next test has as its target PUM1 PUF domain R8-GWN (Homo sapiens, UniProt Q14671 828-1176, N1122G;Y1123W;Q1126N). Put shortly: as §1
The next test addresses T2, PUM1 PUF domain R6-RYR (Homo sapiens, UniProt Q14671 828-1176, N1043R;Q1047R).
T2 sequence: T1 sequence with F216R, H217Y, S220R
In short, it runs like this:
as §1

A further test deals with PUM1 PUF domain R3-PWS (Homo sapiens, UniProt Q14671 828-1176, C935P;R936W;Q939S). Put shortly:
as §1

A further test deals with PUM1 PUF domain R7-KSV (Homo sapiens, UniProt Q14671 828-1176, S1079K;N1080S;E1083V). In short, it runs like this: as §1
The target of another test is PUM1 PUF domain R7-RSK (Homo sapiens, UniProt Q14671 828-1176, S1079R;N1080S;E1083K). Put shortly:
as §1

The target of a further test is PUM1 PUF domain R1-TLR (Homo sapiens, UniProt Q14671 828-1176, S863T;R864L;Q867R). Put shortly:
as §1

Another test addresses PUM1 PUF domain R1-YCR (Homo sapiens, UniProt Q14671 828-1176, S863Y;R864C;Q867R). Put shortly: as §1
Another test deals with PUM1 PUF domain R3-RSF (Homo sapiens, UniProt Q14671 828-1176, C935R;R936S;Q939F). Put shortly:
as §1

A further test concerns the target PUM1 PUF domain R3-IFA (Homo sapiens, UniProt Q14671 828-1176, C935I;R936F;Q939A). Put shortly: as §1
The target in another test is PUM1 PUF domain R4-DHT (Homo sapiens, UniProt Q14671 828-1176, N971D;Q975T). In short, it runs like this:
as §1

A further test has as its target PUM1 PUF domain R5-RMW (Homo sapiens, UniProt Q14671 828-1176, C1007R;R1008M;Q1011W). In short, it runs like this:
as §1

The target of the next test is PUM1 PUF domain R5-QQC (Homo sapiens, UniProt Q14671 828-1176, C1007Q;R1008Q;Q1011C). In short, it runs like this:
as §1

A further test addresses PUM1 PUF domain R5-QHE (Homo sapiens, UniProt Q14671 828-1176, C1007Q;R1008H;Q1011E). In short, it runs like this:
as §1

A further test deals with PUM1 PUF domain R5-SAG (Homo sapiens, UniProt Q14671 828-1176, C1007S;R1008A;Q1011G). In short, it runs like this:
as §1

Numbering of substitutions follows the chain as printed.

“GGCUAGAACUAGUGGAUCCCCCGGCGCCCGGCGGCUCGAGCCCGGGUAAGUGUAAAAAGUCUGCAUGCCGCCGGGCGCCAUGCCUGCAGGUCGACUCUAGAAAACAUG”: the binding signal with PUM1 PUF domain R2-SWG was 3.09 log2 enrichment (interaction score).

Take “GGCUAGAACUAGUGGAUCCCCCGGCGCCCGGCGGCUCGAGCCCGGGUAAGUGUAAAUAGUCUGCAUGCCGCCGGGCGCCAUGCCUGCAGGUCGACUCUAGAAAACAUG”: the binding signal with PUM1 PUF domain R5-ISR is 1.4 log2 enrichment (interaction score); with PUM1 PUF domain R6-FHS it was 4.18 log2 enrichment (interaction score); with PUM1 PUF domain R8-IHR, 3.28 log2 enrichment (interaction score); with PUM1 PUF domain R8-WWR, 4.62 log2 enrichment (interaction score); in the test with PUM1 PUF domain R3-SPF it was 4.55 log2 enrichment (interaction score); in the test with PUM1 PUF domain R8-GWN, 3.4 log2 enrichment (interaction score). For the same sequence, the binding signal was 3.26 log2 enrichment (interaction score) in the test with PUM1 PUF domain R6-RYR and 4.23 log2 enrichment (interaction score) in the test with PUM1 PUF domain R3-PWS.

Regarding “GGCUAGAACUAGUGGAUCCCCCGGCGCCCGGCGGCUCGAGCCCGGGUAAGUGAAAAUAGUCUGCAUGCCGCCGGGCGCCAUGCCUGCAGGUCGACUCUAGAAAACAUG”, in the test with PUM1 PUF domain R6-RYR, the binding signal was 1.38 log2 enrichment (interaction score).

“GGCUAGAACUAGUGGAUCCCCCGGCGCCCGGCGGCUCGAGCCCGGGUAAGUCUAAAUAGUCUGCAUGCCGCCGGGCGCCAUGCCUGCAGGUCGACUCUAGAAAACAUG”: the binding signal was 3.22 log2 enrichment (interaction score) with PUM1 PUF domain R7-KSV and 3.84 log2 enrichment (interaction score) in the test with PUM1 PUF domain R7-RSK.

For “GGCUAGAACUAGUGGAUCCCCCGGCGCCCGGCGGCUCGAGCCCGGGUAAGUGUAAAUUGUCUGCAUGCCGCCGGGCGCCAUGCCUGCAGGUCGACUCUAGAAAACAUG”, the binding signal with PUM1 PUF domain R1-TLR was 1.83 log2 enrichment (interaction score); with PUM1 PUF domain R1-YCR, 7.79 log2 enrichment (interaction score).

Regarding “GGCUAGAACUAGUGGAUCCCCCGGCGCCCGGCGGCUCGAGCCCGGGUAAGUGUAAUUAGUCUGCAUGCCGCCGGGCGCCAUGCCUGCAGGUCGACUCUAGAAAACAUG”, the binding signal in the test with PUM1 PUF domain R3-RSF was 3.86 log2 enrichment (interaction score); with PUM1 PUF domain R3-IFA, 3.87 log2 enrichment (interaction score); with PUM1 PUF domain R3-SPF it was 2.3 log2 enrichment (interaction score); with PUM1 PUF domain R3-PWS, 1.88 log2 enrichment (interaction score).

In the case of “GGCUAGAACUAGUGGAUCCCCCGGCGCCCGGCGGCUCGAGCCCGGGUAAGUGUAAAUCGUCUGCAUGCCGCCGGGCGCCAUGCCUGCAGGUCGACUCUAGAAAACAUG”, the binding signal in the test with PUM1 PUF domain R1-TLR was 4.21 log2 enrichment (interaction score); in the test with PUM1 PUF domain R1-YCR, 7.03 log2 enrichment (interaction score).

As for “GGCUAGAACUAGUGGAUCCCCCGGCGCCCGGCGGCUCGAGCCCGGGUAAGUGUACAUAGUCUGCAUGCCGCCGGGCGCCAUGCCUGCAGGUCGACUCUAGAAAACAUG”, the binding signal with PUM1 PUF domain R4-DHT was 2.73 log2 enrichment (interaction score).

Take “GGCUAGAACUAGUGGAUCCCCCGGCGCCCGGCGGCUCGAGCCCGGGUAAGUGUUAAUAGUCUGCAUGCCGCCGGGCGCCAUGCCUGCAGGUCGACUCUAGAAAACAUG”: the binding signal in the test with PUM1 PUF domain R5-RMW was 0.73 log2 enrichment (interaction score).

Turning to “GGCUAGAACUAGUGGAUCCCCCGGCGCCCGGCGGCUCGAGCCCGGGUAAGUGUAAAGAGUCUGCAUGCCGCCGGGCGCCAUGCCUGCAGGUCGACUCUAGAAAACAUG”, the binding signal with PUM1 PUF domain R2-SWG was 1.53 log2 enrichment (interaction score).

With “GGCUAGAACUAGUGGAUCCCCCGGCGCCCGGCGGCUCGAGCCCGGGUAAGUGUCAAUAGUCUGCAUGCCGCCGGGCGCCAUGCCUGCAGGUCGACUCUAGAAAACAUG”, the binding signal is 3.12 log2 enrichment (interaction score) with PUM1 PUF domain R5-ISR and 3.01 log2 enrichment (interaction score) in the test with PUM1 PUF domain R5-RMW.

With “GGCUAGAACUAGUGGAUCCCCCGGCGCCCGGCGGCUCGAGCCCGGGUAAGCGUAAAUAGUCUGCAUGCCGCCGGGCGCCAUGCCUGCAGGUCGACUCUAGAAAACAUG”, the binding signal with PUM1 PUF domain R8-IHR is 4.48 log2 enrichment (interaction score); in the test with PUM1 PUF domain R8-WWR it was 4.84 log2 enrichment (interaction score); with PUM1 PUF domain R8-GWN it was 5.24 log2 enrichment (interaction score).

Consider “GGCUAGAACUAGUGGAUCCCCCGGCGCCCGGCGGCUCGAGCCCGGGUAAGUGUGAAUAGUCUGCAUGCCGCCGGGCGCCAUGCCUGCAGGUCGACUCUAGAAAACAUG”, for which the binding signal in the test with PUM1 PUF domain R5-QQC is 4.46 log2 enrichment (interaction score); in the test with PUM1 PUF domain R5-QHE it was 3.04 log2 enrichment (interaction score); with PUM1 PUF domain R5-SAG it was 3.06 log2 enrichment (interaction score).

“GGCUAGAACUAGUGGAUCCCCCGGCGCCCGGCGGCUCGAGCCCGGGUAAGUUUAAAUAGUCUGCAUGCCGCCGGGCGCCAUGCCUGCAGGUCGACUCUAGAAAACAUG”: the values for the binding signal in the test with PUM1 PUF domain R7-KSV and with PUM1 PUF domain R7-RSK were 3.22 log2 enrichment (interaction score) and 3.42 log2 enrichment (interaction score), respectively.

The values are drawn from PMC8384837, “Expanding the binding specificity for RNA recognition by a PUF domain”.
